Measurements published in the supplement of paper PMC11732987, “Enantioselective OTUD7B fragment discovery through chemoproteomics screening and high-throughput optimisation” (Communications Chemistry, 2025).
Values without a mark were called inactive.

Columns and labels:
Test in all cases: log2 ratio of Biotin-Ahx-Ub-VS probe labelling (fragment/DMSO); higher = less target engagement (more negative = stronger competition), active = hit call of the paper (q ≤ 0.05, log2 ratio ≤ -1)
Details in all cases: compound concentration: 200 uM; treatment time: 3 h
OTUD6B = molecular target: T1, OTUD6B (UniProt Q8N6M0)
T1 sequence (whole entry): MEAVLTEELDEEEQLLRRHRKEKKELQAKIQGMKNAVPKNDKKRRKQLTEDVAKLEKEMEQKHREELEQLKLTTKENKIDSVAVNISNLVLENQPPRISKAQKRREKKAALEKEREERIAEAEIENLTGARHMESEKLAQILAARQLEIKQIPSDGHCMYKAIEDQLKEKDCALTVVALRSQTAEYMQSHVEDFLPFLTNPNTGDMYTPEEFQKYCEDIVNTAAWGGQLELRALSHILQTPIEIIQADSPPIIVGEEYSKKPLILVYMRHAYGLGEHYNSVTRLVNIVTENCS
Outline: (§1)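 Global-median-normalised Spectronaut label-free quantities were compared by unpaired t-test, and values are average log2 ratios of fragment over vehicle. Only proteins with ≥2 unique peptides were used. HEK293T lysate (495 µg per sample) was treated in triplicate with fragment at 200 µM or vehicle for 3 h and then with Biotin-Ahx-Ub-VS at 0.5 µM final for 1 h. Labelled DUBs were then NeutrAvidin-enriched, digested with LysC and trypsin, and run by diaPASEF LC-MS/MS.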

OTUD7B = molecular target: T2, OTUD7B (UniProt Q6GQQ9)
T2 sequence (whole entry): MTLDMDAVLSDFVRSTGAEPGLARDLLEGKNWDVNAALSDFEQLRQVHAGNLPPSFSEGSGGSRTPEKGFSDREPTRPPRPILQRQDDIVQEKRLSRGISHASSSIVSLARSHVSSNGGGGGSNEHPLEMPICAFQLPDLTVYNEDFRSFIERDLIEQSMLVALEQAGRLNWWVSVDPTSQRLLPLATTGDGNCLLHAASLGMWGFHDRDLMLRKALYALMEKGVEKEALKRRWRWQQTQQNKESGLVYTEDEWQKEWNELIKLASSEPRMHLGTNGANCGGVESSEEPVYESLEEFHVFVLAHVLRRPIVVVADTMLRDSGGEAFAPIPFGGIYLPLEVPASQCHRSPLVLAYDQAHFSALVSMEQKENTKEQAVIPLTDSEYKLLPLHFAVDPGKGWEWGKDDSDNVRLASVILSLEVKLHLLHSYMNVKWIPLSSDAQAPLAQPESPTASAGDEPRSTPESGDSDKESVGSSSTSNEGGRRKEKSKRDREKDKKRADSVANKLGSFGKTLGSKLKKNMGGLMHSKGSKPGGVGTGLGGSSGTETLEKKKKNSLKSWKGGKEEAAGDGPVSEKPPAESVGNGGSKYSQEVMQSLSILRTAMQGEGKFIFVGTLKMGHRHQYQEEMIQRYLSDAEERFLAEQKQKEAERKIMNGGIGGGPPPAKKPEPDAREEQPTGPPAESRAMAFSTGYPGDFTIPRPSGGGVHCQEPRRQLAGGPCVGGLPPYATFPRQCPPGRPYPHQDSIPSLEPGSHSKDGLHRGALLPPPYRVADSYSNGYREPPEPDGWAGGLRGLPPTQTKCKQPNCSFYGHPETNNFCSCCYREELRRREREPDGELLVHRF
Outline: as §1

PRPF8 = PRPF8 (UniProt Q6P2Q9)
Outline: as §1

PSMD7 = molecular target: T3, PSMD7 (UniProt P51665)
T3 sequence (whole entry): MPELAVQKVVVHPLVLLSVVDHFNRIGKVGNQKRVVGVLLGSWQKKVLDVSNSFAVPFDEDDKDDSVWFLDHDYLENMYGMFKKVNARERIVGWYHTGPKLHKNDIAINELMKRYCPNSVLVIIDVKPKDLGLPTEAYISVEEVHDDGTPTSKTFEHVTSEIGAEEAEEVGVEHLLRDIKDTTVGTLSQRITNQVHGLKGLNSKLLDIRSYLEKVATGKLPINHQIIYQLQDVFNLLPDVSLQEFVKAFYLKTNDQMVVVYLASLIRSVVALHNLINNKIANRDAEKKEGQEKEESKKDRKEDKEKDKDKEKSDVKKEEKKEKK
Outline: as §1

UCHL1 = UCHL1 (UniProt P09936)
Chain of UCHL1 (P09936 whole entry, looked up): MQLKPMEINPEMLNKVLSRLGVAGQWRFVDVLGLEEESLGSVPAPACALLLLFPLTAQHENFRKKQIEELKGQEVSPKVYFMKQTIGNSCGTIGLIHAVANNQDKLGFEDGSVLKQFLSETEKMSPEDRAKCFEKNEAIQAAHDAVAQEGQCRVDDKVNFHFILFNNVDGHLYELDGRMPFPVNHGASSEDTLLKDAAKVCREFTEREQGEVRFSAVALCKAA
Outline: as §1

UCHL3 = molecular target: T4, UCHL3 (UniProt P15374)
T4 sequence (whole entry): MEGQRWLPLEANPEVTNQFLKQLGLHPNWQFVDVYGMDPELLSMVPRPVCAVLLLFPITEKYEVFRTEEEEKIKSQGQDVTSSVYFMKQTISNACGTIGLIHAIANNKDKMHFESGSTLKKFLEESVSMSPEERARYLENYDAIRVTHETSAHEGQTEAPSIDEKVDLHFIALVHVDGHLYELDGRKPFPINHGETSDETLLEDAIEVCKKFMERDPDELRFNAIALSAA
Outline: as §1

UCHL5 = molecular target: T5, UCHL5 (UniProt Q9Y5K5)
T5 sequence (whole entry): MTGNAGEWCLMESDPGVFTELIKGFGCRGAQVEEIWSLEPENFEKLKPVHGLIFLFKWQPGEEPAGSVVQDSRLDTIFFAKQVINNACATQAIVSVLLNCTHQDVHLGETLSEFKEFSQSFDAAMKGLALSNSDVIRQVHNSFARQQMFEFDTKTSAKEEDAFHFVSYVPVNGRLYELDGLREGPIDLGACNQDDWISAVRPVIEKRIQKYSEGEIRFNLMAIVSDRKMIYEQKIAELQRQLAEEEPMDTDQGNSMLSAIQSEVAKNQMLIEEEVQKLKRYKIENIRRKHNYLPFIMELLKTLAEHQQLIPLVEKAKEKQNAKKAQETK
Outline: as §1

USP10 = USP10 (UniProt Q14694)
Chain of USP10 (Q14694 whole entry): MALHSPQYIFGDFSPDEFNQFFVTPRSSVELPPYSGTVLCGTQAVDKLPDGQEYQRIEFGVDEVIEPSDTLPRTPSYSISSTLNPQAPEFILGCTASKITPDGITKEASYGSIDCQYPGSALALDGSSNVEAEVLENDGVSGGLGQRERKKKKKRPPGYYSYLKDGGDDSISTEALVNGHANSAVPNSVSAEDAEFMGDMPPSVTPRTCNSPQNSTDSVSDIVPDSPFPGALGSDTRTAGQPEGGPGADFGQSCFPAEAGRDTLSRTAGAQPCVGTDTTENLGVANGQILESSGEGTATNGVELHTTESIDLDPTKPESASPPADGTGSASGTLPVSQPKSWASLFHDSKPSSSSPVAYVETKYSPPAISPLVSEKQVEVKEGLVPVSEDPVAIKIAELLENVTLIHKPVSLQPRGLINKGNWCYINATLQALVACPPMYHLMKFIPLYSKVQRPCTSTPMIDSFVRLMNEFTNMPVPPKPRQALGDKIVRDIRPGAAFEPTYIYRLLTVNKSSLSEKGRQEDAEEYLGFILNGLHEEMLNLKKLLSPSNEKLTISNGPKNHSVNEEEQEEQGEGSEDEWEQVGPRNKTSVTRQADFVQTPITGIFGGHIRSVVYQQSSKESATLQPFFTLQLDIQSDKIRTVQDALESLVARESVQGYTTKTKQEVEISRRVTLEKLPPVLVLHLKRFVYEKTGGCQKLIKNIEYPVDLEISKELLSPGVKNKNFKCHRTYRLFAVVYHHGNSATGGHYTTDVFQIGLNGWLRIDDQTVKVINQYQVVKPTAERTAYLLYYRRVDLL
Outline: as §1

USP15 = molecular target: T6, USP15 (UniProt Q9Y4E8)
T6 sequence (whole entry): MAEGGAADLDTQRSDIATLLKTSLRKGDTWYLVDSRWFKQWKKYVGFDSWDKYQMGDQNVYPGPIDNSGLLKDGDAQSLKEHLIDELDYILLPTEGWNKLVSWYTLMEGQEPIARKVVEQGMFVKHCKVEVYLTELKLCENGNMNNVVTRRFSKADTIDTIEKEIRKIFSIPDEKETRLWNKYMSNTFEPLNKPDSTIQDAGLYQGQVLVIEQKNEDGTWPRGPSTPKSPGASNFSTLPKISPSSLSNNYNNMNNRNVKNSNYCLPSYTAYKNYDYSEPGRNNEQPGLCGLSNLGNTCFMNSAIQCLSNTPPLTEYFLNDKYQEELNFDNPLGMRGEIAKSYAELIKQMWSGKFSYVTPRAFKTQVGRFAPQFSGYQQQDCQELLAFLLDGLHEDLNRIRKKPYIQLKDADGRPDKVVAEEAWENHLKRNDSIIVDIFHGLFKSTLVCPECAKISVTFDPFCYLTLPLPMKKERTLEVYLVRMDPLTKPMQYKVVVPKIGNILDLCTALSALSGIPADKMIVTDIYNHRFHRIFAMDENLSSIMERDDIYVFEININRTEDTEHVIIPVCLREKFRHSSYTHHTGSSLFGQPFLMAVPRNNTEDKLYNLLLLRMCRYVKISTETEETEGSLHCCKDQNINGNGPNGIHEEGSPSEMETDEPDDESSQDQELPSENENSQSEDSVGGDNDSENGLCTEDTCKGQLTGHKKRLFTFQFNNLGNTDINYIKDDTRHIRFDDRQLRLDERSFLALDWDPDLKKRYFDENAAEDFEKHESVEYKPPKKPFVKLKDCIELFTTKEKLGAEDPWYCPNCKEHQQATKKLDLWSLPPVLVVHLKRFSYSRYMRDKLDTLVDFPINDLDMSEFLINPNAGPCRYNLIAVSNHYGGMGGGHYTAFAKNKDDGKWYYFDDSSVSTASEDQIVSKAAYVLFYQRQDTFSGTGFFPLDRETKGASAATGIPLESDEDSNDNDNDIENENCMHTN
Outline: as §1

USP16 = USP16 (UniProt Q9Y5T5)
Chain of USP16 (Q9Y5T5 whole entry, looked up): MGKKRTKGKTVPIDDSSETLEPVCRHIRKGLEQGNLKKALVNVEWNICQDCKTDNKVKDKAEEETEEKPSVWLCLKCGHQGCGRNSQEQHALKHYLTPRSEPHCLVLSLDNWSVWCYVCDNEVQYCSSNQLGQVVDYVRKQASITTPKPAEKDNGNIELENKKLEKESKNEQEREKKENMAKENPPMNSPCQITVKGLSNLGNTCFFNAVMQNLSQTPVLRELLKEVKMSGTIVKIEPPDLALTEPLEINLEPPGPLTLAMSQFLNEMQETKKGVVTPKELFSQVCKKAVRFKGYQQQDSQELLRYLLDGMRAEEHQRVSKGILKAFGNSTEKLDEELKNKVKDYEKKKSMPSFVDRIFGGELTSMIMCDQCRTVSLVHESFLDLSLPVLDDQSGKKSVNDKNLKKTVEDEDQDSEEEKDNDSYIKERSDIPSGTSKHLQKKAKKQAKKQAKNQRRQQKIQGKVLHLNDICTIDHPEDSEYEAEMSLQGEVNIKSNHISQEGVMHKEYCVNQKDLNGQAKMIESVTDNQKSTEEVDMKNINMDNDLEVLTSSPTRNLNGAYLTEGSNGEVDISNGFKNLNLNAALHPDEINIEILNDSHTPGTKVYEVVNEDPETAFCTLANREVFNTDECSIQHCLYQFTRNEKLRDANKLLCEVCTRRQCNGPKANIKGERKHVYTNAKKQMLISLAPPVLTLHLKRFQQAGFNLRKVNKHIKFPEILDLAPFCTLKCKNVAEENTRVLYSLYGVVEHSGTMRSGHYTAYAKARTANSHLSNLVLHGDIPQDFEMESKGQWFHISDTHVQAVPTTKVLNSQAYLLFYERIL
Outline: as §1

SMILES: Cl.O=C(CCl)N1CCn2cncc2C1
- log2 ratio of Biotin-Ahx-Ub-VS probe labelling (OTUD6B): -0.541
- log2 ratio of Biotin-Ahx-Ub-VS probe labelling (OTUD7B): -0.166
- log2 ratio of Biotin-Ahx-Ub-VS probe labelling (PRPF8): 0.208
- log2 ratio of Biotin-Ahx-Ub-VS probe labelling (PSMD7): 0.0226
- log2 ratio of Biotin-Ahx-Ub-VS probe labelling (UCHL1): -1.37 (active)
- log2 ratio of Biotin-Ahx-Ub-VS probe labelling (UCHL3): 0.291
- log2 ratio of Biotin-Ahx-Ub-VS probe labelling (UCHL5): 0.0547
- log2 ratio of Biotin-Ahx-Ub-VS probe labelling (USP10): -0.131
- log2 ratio of Biotin-Ahx-Ub-VS probe labelling (USP15): -0.372
- log2 ratio of Biotin-Ahx-Ub-VS probe labelling (USP16): -0.425
